Measurements: PubChem BioAssay AID1159580 (chemical genetic matrix, 2015)
“And” between values parts separate entries of the source, which are not always exact repeats. Equal entries are not always repeated. Out of some 5,500 compounds screened, about 2,000 (36%) were called active. About 18% were inconclusive and are not listed. Rule as the data show it: active = normalized growth mostly below about 0.91 (no sharp cut-off); inconclusive = no clear call, values can overlap the other calls; inactive = mostly above about 0.92. The list shows a part of the results.

Assay: chemical genetic growth profiling, strain panel (AID 1159580);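 also: tested at 20 µM; growth read once vehicle control cultures reached saturation at 30 °C; 1 = growth at the plate median or of vehicle wells; lower values mean less growth of the strain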
Conditions: S. cerevisiae deletion strains, growth OD

Measured: normalized growth

COc1cc(/C=C/C(=O)O)ccc1O
inactive: locus YAL021C, strain ccr4, hits give low values 1 | locus YAL026C, strain drs2, hits give low values 1.01 | locus YAL030W, strain snc1, hits give low values 1.01 | locus YBL061C, strain skt5, hits give low values 1.01 | locus YBR009C, strain hhf1, hits give low values 1.02 | locus YBR021W, strain FUR4, hits give low values 1.01 | locus YBR023C, strain chs3, hits give low values 1.01 | locus YBR171W, strain sec66, hits give low values 1.01 | locus YBR229C, strain ROT2, hits give low values 1.01 | locus YBR231C, strain swc5, hits give low values 1.01 | locus YBR279W, strain paf1, hits give low values 1.01 | locus YCL011C, strain gbp2, hits give low values 1.01 | locus YCL016C, strain dcc1, hits give low values 1.01 | locus YCL029C, strain bik1, hits give low values 0.977 | locus YCL061C, strain MRC1, hits give low values 1.02 | locus YCL069W, strain vba3, hits give low values 0.998 | locus YCR088W, strain abp1, hits give low values 1.01 | locus YDL005C, strain med2, hits give low values 1.02 | locus YDL035C, strain GPR1, hits give low values 1.01 | locus YDL040C, strain nat1, hits give low values 1 | locus YDL074C, strain BRE1, hits give low values 1 | locus YDL101C, strain DUN1, hits give low values 1.02 | locus YDL185W, strain tfp1, hits give low values 0.971 | locus YDL192W, strain arf1, hits give low values 0.986 | locus YDR001C, strain nth1, hits give low values 1.01 | locus YDR069C, strain doa4, hits give low values 1.03 | locus YDR101C, strain arx1, hits give low values 0.961 | locus YDR137W, strain rgp1, hits give low values 1.01 | locus YDR150W, strain NUM1, hits give low values 1 | locus YDR159W, strain sac3, hits give low values 0.98 | locus YDR162C, strain NBP2, hits give low values 0.992 | locus YDR195W, strain ref2 0.966 | locus YDR297W, strain sur2, hits give low values 1.01 | locus YDR318W, strain mcm21, hits give low values 0.997 | locus YDR334W, strain swr1, hits give low values 1.01 | locus YDR335W, strain msn5, hits give low values 1.01 | locus YDR388W, hits give low values 0.979 | locus YDR392W, strain spt3, hits give low values 0.985 | locus YDR502C, strain sam2, hits give low values 0.984 | locus YEL003W, strain gim4, hits give low values 1 | locus YEL037C, strain rad23, hits give low values 1.01 | locus YEL061C, strain CIN8 (second series), hits give low values 1.01 | locus YEL061C, strain CIN8, hits give low values 0.972 | locus YER015W, strain faa2, hits give low values 1.01 | locus YER016W, strain bim1, hits give low values 1 | locus YER110C, hits give low values 0.981 | locus YER111C, strain swi4, hits give low values 1.01 | locus YER155C, strain BEM2 (second series), hits give low values 0.999 | locus YER155C, strain BEM2, hits give low values 1 | locus YER167W, strain BCK2, hits give low values 0.973 | locus YFR010W, strain ubp6, hits give low values 1.01 | locus YGL078C, strain dbp3, hits give low values 0.983 | locus YGL086W, strain mad1, hits give low values 0.952 | locus YGL167C, strain pmr1, hits give low values 1.01 | locus YGL173C, strain kem1, hits give low values 1.01 | locus YGL227W, strain vid30, hits give low values 1.01 | locus YGL240W, strain doc1, hits give low values 1.02 | locus YGL248W, strain PDE1, hits give low values 1.02 | locus YGL253W, strain hxk2, hits give low values 0.997 | locus YGR135W, strain pre9, hits give low values 0.995 | locus YGR252W, strain gcn5, hits give low values 1.07 | locus YHR013C, strain ard1, hits give low values 0.996 | locus YHR027C, strain rpn1, hits give low values 1 | locus YHR030C, strain SLT2, hits give low values 0.993 and 1.02 | locus YHR079C, strain IRE1 (second series), hits give low values 0.972 | locus YHR079C, strain IRE1, hits give low values 1.05 | locus YHR094C, strain hxt1, hits give low values 0.966 | locus YHR129C, strain ARP1, hits give low values 1 | locus YHR142W, strain chs7, hits give low values 1.01 | locus YHR200W, strain rpn10, hits give low values 0.989 | locus YIL066C, strain RNR3, hits give low values 1 | locus YIL073C, strain SPO22, hits give low values 0.99 | locus YIL125W, strain kgd1, hits give low values 0.968 | locus YIR030C, strain dcg1, hits give low values 0.983 | locus YJL092W, strain hpr5, hits give low values 1.01 | locus YJL095W, strain BCK1 (second series), hits give low values 1.01 | locus YJL095W, strain BCK1, hits give low values 1.03 and 1 | locus YJL115W, strain asf1, hits give low values 1.01 | locus YJL129C, strain trk1, hits give low values 1.01 | locus YJL134W, strain LCB3, hits give low values 0.999 | locus YJL154C, strain vps35, hits give low values 1 | locus YJL164C, strain tpk1, hits give low values 1 | locus YJL166W, strain qcr8, hits give low values 1.02 | locus YJL168C, strain set2, hits give low values 0.984 | locus YJL187C, strain SWE1 (second series), hits give low values 1.01 | locus YJR043C, strain POL32, hits give low values 1.03 | locus YJR066W, strain TOR1, hits give low values 0.995 | locus YKL009W, strain mrt4, hits give low values 1.01 | locus YKL068W, hits give low values 0.974 | locus YKL085W, strain MDH1 (second series), hits give low values 0.977 | locus YKL085W, strain MDH1, hits give low values 0.977 | locus YKL160W, strain elf1, hits give low values 1.01 | locus YKL190W, strain CNB1, hits give low values 0.995 | locus YKR001C, strain vps1, hits give low values 0.967 | locus YKR026C, strain gcn3, hits give low values 1.02 | locus YKR091W, strain srl3, hits give low values 1.01 | locus YLL001W, strain dnm1, hits give low values 1.01 | locus YLL026W, hits give low values 1.01 | locus YLL041C, strain sdh2, hits give low values 1.01 | locus YLR027C, strain aat2, hits give low values 1.01 | locus YLR039C, strain RIC1, hits give low values 0.99 | locus YLR058C, strain SHM2, hits give low values 1.01 | locus YLR102C, strain apc9, hits give low values 0.98 | locus YLR113W, strain HOG1, hits give low values 0.958 | locus YLR221C, strain rsa3, hits give low values 1.01 | locus YLR258W, strain gsy2, hits give low values 1.01 | locus YLR262C, strain YPT6 (second series), hits give low values 1.01 | locus YLR262C, strain YPT6, hits give low values 1.01 | locus YLR268W, strain sec22, hits give low values 0.967 | locus YLR320W, strain mms22, hits give low values 1 | locus YLR330W, strain CHS5, hits give low values 1.01 | locus YLR342W, strain FKS1 (second series), hits give low values 1.02 | locus YLR342W, strain FKS1, hits give low values 1.02 | locus YLR357W, strain rsc2, hits give low values 1.01 | locus YLR370C, strain arc18, hits give low values 1.02 | locus YLR371W, strain rom2, hits give low values 0.936 | locus YLR384C, strain iki3, hits give low values 1.01 | locus YLR418C, strain cdc73, hits give low values 0.968 | locus YML016C, strain PPZ1, hits give low values 1.01 | locus YML032C, strain rad52, hits give low values 1.01 | locus YML120C, strain ndi1, hits give low values 1 | locus YML124C, strain tub3, hits give low values 0.984 | locus YMR058W, strain fet3, hits give low values 1.02 | locus YMR078C, strain ctf18, hits give low values 0.984 | locus YMR125W, strain sto1, hits give low values 1 | locus YMR129W, hits give low values 1.01 | locus YMR205C, strain PFK2, hits give low values 1.01 | locus YMR223W, strain ubp8, hits give low values 1.01 | locus YMR231W, strain pep5, hits give low values 1.01 | locus YMR263W, strain SAP30, hits give low values 1 | locus YMR307W, strain GAS1, hits give low values 0.99 | locus YNL067W, strain RPL9B, hits give low values 1 | locus YNL071W, strain lat1, hits give low values 1 | locus YNL183C, strain NPR1, hits give low values 1 | locus YNL209W, strain ssb2, hits give low values 1.01 | locus YNL233W, strain BNI4, hits give low values 1.01 | locus YNL248C, strain rpa49, hits give low values 1.01 | locus YNL250W, strain rad50, hits give low values 0.995 | locus YNL271C, strain bni1, hits give low values 1 | locus YNL298W, strain CLA4, hits give low values 0.981 | locus YNL307C, strain MCK1, hits give low values 0.977 | locus YNL322C, strain KRE1 (second series), hits give low values 1.01 | locus YNL322C, strain KRE1, hits give low values 0.999 | locus YNR049C, strain mso1, hits give low values 1.01 | locus YNR052C, strain pop2, hits give low values 0.991 | locus YOL012C, strain htz1 0.646 | locus YOL147C, strain pex11, hits give low values 0.969 | locus YOR001W, strain rrp6, hits give low values 1.06 | locus YOR061W, strain CKA2, hits give low values 1.01 | locus YOR069W, strain VPS5, hits give low values 0.995 | locus YOR070C, strain gyp1, hits give low values 1.01 | locus YOR080W, strain dia2, hits give low values 1.01 | locus YOR083W, strain WHI5, hits give low values 1.02 | locus YOR106W, strain vam3, hits give low values 1.03 | locus YOR136W, strain idh2, hits give low values 0.974 | locus YOR144C, strain elg1, hits give low values 0.977 | locus YOR184W, strain ser1, hits give low values 1.01 | locus YOR231W, strain MKK1, hits give low values 1.03 | locus YOR265W, strain rbl2, hits give low values 1 | locus YOR270C, strain vph1, hits give low values 0.994 | locus YOR290C, strain snf2, hits give low values 1.01 | locus YOR316C, strain cot1, hits give low values 0.981 | locus YPL051W, strain arl3, hits give low values 1.01 | locus YPL078C, strain atp4, hits give low values 1.02 | locus YPL106C, strain sse1, hits give low values 1.01 | locus YPL240C, strain hsp82, hits give low values 1.02 | locus YPL241C, strain CIN2, hits give low values 0.999 | locus YPL256C, strain CLN2, hits give low values 1 | locus YPR119W, strain clb2, hits give low values 0.975 | locus YPR141C, strain kar3, hits give low values 0.975 | locus YPR163C, strain tif3, hits give low values 0.977 | locus YPR167C, strain met16, hits give low values 0.992 | strain wtn01, hits give low values 0.968
